Screens (PubChem BioAssay)
The list is not random: actives were taken first. Their share in the collection is about 1.3%.
AmpC no deterg: blocks E. coli AmpC beta-lactamase in detergent-free assay | P00811 | Potency, µM (top dose mostly 57.1 µM), for inactives: at the highest dose activity change, negative = inhibition, most hits filed as inhibitors | AmpC nitrocefin hydrolysis, absorbance 480 nm, 0.0001% Triton | 330,000 compounds, 0.52% hits | AID 485341;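 further: plate controls were no compound for no effect and no enzyme for full effect; nearly all actives have a fitted effect of over 20% in size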
Target sequence (P00811 whole entry, looked up): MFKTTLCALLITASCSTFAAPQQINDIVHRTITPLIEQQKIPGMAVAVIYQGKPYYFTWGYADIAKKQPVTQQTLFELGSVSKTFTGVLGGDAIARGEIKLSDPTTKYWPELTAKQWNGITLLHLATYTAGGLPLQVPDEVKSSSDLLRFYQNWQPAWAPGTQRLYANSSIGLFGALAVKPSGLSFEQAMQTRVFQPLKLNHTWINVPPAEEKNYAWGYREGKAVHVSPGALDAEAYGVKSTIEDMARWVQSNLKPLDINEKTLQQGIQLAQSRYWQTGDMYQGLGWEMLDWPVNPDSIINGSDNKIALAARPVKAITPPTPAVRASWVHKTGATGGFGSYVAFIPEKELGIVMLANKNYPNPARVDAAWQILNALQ
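AmpC (5.3 nM in the dispensed reagent) in 20 mM phosphate pH 7.0 with 0.01% (detergent screen) or 0.0001% Triton X-100 was preincubated with compounds for 15 min at room temperature. Nitrocefin was then added from an 800 uM solution, and hydrolysis was followed at 480 nm.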
VACV Venus inh: inhibitors of vaccinia virus (Venus reporter); Vaccinia virus Venus reporter expression, fluorescence; Potency, µM (top dose mostly 36.5 µM), for inactives: at the top dose activity change, negative = inhibition, most hits filed as inhibitors; 330,000 compounds, 0.46% hits; AID 720580; calls by dose curve; tested in A549 cells; further: on the % scale 0 is the no-effect control and ±100 the full control effect; nearly all actives have a fitted effect of over 30% in size
AmpC detergent: inhibitors of E. coli AmpC beta-lactamase with detergent; AID 485294; P00811; 370,000 compounds, 0.041% hits; Potency, µM (titrated, usually from 114 µM), for the others: top-dose activity change, negative = inhibition, hits mostly inhibitors; AmpC hydrolysis of nitrocefin, absorbance 480 nm, 0.01% Triton;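 further: 0% = no-compound wells and -100% = no-enzyme wells; nearly all actives have a fitted effect of over 25% in size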
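20 mM phosphate pH 7.0 + 0.01% (detergent screen) or 0.0001% Triton X-100; 5.3 nM AmpC reagent; cpd preinc 15 min RT; nitrocefin (800 uM stock) to start; A480 q20 s × 4 min; Activity was normalised to no-enzyme and no-compound control wells.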
VACV mCherry inh: inhibitors of vaccinia virus infection (mCherry reporter signal); Vaccinia virus mCherry reporter infection, fluorescence; Potency, µM (highest dose often 36.5 µM), for the others: at the top dose activity change, negative = inhibition, usual class: inhibitors; 310,000 compounds, 0.63% hits; calls by dose curve; tested in A549 cells; further: on the % scale 0 is the no-effect control and ±100 the full control effect; nearly all actives have a fitted effect of over 35% in size
SARS PLP yeast: SARS-CoV PLP inhibition in yeast | S. cerevisiae expressing SARS-CoV PLpro, growth rescue | Potency, µM (titrated, usually from 32.9 µM), for the others: top-dose activity, positive = growth rescue, actives largely listed as activators | 330,000 compounds, 0.19% hits; calls by dose curve; further: 0% is about no effect; nearly all actives have a fitted effect of over 55% in size
Starred values were filed as active, the others as inactive; i = inactive; ? = inconclusive; nt = not tested or not shown; [ ] = dose if it differs, or a comment. Unless noted, the call rests on the fitted dose curve; in most records, active means well fitted curve in the direction sought with a large enough effect; inconclusive means small, poorly fitted or top-dose-only effect, or another doubt; inactive means no such curve, though single readings can be large; an effect the other way counts as inactive or inconclusive. Potency means the concentration at half of the fitted maximal effect.

SMILES | AmpC no deterg | VACV Venus inh | AmpC detergent | VACV mCherry inh | SARS PLP yeast
Cc1cc(C)n(CC(=O)N2CCC(n3c(C(C)C)nc4cccnc43)CC2)n1 | nt | 17% | nt | 0% | nt
Clc1ccc(-c2nc3cnccn3c2Nc2ccc3c(c2)OCO3)cc1 | 22µM* | 3% | ? | 4% | -24%
COC(CN(C(=O)CCl)C(C(=O)NC1CCCCC1)c1ccccc1C)OC (configuration not stated) | -37% | 11µM* | -6% | 13µM* | -13%
Oc1c(C(Nc2ccccn2)c2ccccc2)ccc2cccnc12 (configuration not stated) | nt | ? | nt | 11µM* | nt
Cc1cc(C)c(C#N)c(SCCS(=O)(=O)c2ccc(Cl)cc2)n1 | -26% | ? | -8% | 4.5µM* | -2%
CCCCn1nnc(NC(=O)c2ccc(-c3ccccc3[N+](=O)[O-])o2)n1 | -1%[2.29 µM] | -10% | ? | i | -1%
Cc1ccccc1OCC(O)CNC1CCC(NCC(O)COc2ccccc2C)CC1 (configuration not stated) | 112% | 10µM* | -5% | 3.2µM* | 1%
Cc1c(C)n(CCc2ccccc2)c2ncnc(NCCCN(C)C)c12 | 73% | ? | -1% | 7.1µM* | 2%
CCOc1ccc2[nH]c3c(N4CCc5ccccc5C4)ncnc3c2c1 | -17% | ? | 14% | 3.5µM* | -5%
O=c1cc(N2CCc3ccccc3C2)[nH]c(=O)n1-c1ccccc1Cl | 10µM* | 14% | -1% | 1% | 3%
CCOC(=O)[C@H]1[C@H]2COc3ccc(Cl)cc3[C@@H]2N2C(=O)CN(Cc3ccc(Cl)cc3)C(=O)[C@@]12C | 120% | -23% | 6% | -10% | -5%
Oc1ccc(Cl)cc1C1C=C(c2ccc3c(c2)OCO3)NC(c2ccc(C(F)(F)F)cc2)N1 (configuration not stated) | nt | -11% | nt | 16% | nt
COc1cccc(C=NNC(=O)c2ccncc2)c1O | nt | ? | nt | 1.6µM* | nt
CN(CC(=O)Nc1ccc(Br)cc1)S(=O)(=O)c1cccc2nsnc12 | nt | -6% | 0% | -5% | nt
CC(O)(COc1ccccc1)c1ccc2c(c1)CN(C/C=C/c1ccco1)CCO2 (configuration not stated) | nt | 3% | nt | -5% | nt
O=C(Nc1nc(-c2ccccc2)ns1)c1ccc(Cl)cc1 | nt | -14% | 0% | -9% | nt
COc1ccc(CC(=O)Nc2cccc(-c3nnc(-c4ccccc4)o3)c2)cc1OC | 109% | ? | 0% | 11µM* | 2%
O=C(Nc1ccncc1)C1CCCN(S(=O)(=O)c2cccc3cccnc23)C1 (configuration not stated) | 45µM* | nt | ? | nt | -4%
Cc1nc(C)c(C(=O)N2CCc3c(cnc(C)c3CNC(=O)c3cncs3)C2)s1 | nt | -5% | nt | -4% | nt
O=C(NCc1cccnc1)c1cccc(C(F)(F)F)c1 | 0.32µM* | -14% | -1% | 0% | 2%
Cc1nc2ccccc2c(=O)n1/N=C/c1c(O)ccc2ccccc12 | -18% | ? | 3% | 13µM* | 2%
CCOC(=O)c1c2c(n(-c3ccc(OC)cc3)c1C)C(=O)C(=O)c1ccccc1-2 | nt | 4.5µM* | nt | 2.8µM* | nt
Cc1ccc(-n2c(=O)c3ccccc3n(CC(=O)Nc3cccc(C(F)(F)F)c3)c2=O)cc1 | nt | -15% | -3% | -1% | nt
CCC(C)Cn1cnc2c(Sc3c([N+](=O)[O-])ncn3C)nc(N)nc21 (configuration not stated) | nt | ? | nt | 16µM* | nt
COc1ccc(F)cc1S(=O)(=O)N1CCC(C(N)=O)CC1 | -18% | 13µM* | ? | ? | -1%
SMILES | AmpC no deterg | VACV Venus inh | AmpC detergent | VACV mCherry inh | SARS PLP yeast
COc1cc(=O)n2c(c1C(=O)N(C)Cc1cscn1)CCN(C(=O)c1ccc(C)c(C)c1)CC2 | nt | -4% | nt | -13% | nt
CCCCCCN1C[C@@H](O)[C@H](n2cc(C3CC3)nn2)C[C@@H]1c1ccccc1 | nt | -28% | nt | i | nt
CCN(CC(=O)Nc1cc(Cl)ccc1C)C(=O)C1CCN(c2ncnc3sc(C)c(C)c23)CC1 | nt | ? | nt | 11µM* | nt
CCn1c(CNc2ccc(C(=O)O)cc2)nc2ccccc21 | nt | -3% | 4% | -10% | nt
Cc1cc(C)c(C(=O)/C=C/C=C/c2ccccc2)c(=O)[nH]1 | -16% | ? | -10% | -29% | -2%
O=C(NC(Cc1c[nH]c2ccccc12)C(=O)Nc1ccc(OC(F)(F)F)cc1)c1cccs1 (configuration not stated) | -47% | -26% | 1% | ? | -4%
CCCCCCNC(=O)O[C@H]1Cn2c(=O)n(CCCCCC)c(=O)n2[C@@H]2CN(S(=O)(=O)c3ccc(C)cc3)C[C@]12O | nt | 16µM* | nt | ? | nt
CCc1nc2nc(C)cc(Nc3cccc(C(F)(F)F)c3)n2n1 | 18% | 10µM* | -1% | nt | -3%
COc1ccc(OC)c(CN2C[C@H](Sc3ccc(F)cc3)C[C@H]2C(=O)N(C)C)c1 | nt | -11% | nt | -18% | nt
NC(=S)N/N=C/c1cc([N+](=O)[O-])ccc1Cl | -33% | 2.2µM* | -5% | ? | 4%
Cc1cccnc1-c1cccc2c1OC(CNC(=O)C(=O)c1ccccc1)C2 (configuration not stated) | nt | -13% | nt | -14% | nt
COc1cc(Cl)c(C)cc1NC(=O)CSc1sc2c(O)cc(=O)[nH]c2c1C#N | 1.6µM* | 10% | -4% | -9% | 3%
COc1ccccc1-c1ccnc(-n2ncc(C(=O)NC(C)(C)CO)c2C2CC2)n1 | nt | -16% | nt | -3% | nt
O=C(COc1ccccc1F)Nc1nnc(SCc2cc(=O)c3ccccc3[nH]2)s1 | nt | 1% | 13% | -5% | nt
CCC1=NN2C(=N)/C(=C\c3cccn3-c3ccc(Cl)cc3)C(=O)N=C2S1 | 0.89µM* | 9% | ? | -1% | -4%
COc1ccccc1-c1ccnc(-n2ncc(C(=O)N3CCCCC3c3cccnc3)c2C)n1 (configuration not stated) | nt | -8% | nt | i | nt
CCCCCc1cc(=O)oc2c(C(CCN3CCCCC3)c3ccc4c(c3)OCO4)c(OC)cc(OC)c12 (configuration not stated) | 142% | 14µM* | 5% | ? | 0%
C[C@]12CCC3C(CCC4=CC(O)CC[C@@]43/C=N/O)C1(O)CCC2C1=CC(=O)OC1 (some centres not stated) | -15% | 0.32µM* | 2% | ? | 0%
O=C(Nc1nc(-c2cc3ccccc3o2)cs1)c1ccc(S(=O)(=O)N2CCCC2)cc1 | 18µM* | nt | -7% | nt | -12%
